Screening data: PubChem BioAssay, Sanford-Burnham Center for Chemical Genomics
PLAP act = PLAP enzyme activators, biochemical, luminescence, HTS; activation fold at 20 µM; AID 696, 2007; 96,000 compounds, 1.2% hits; purified PLAP enzyme, luminescent substrate read-out; hits give high values; in the data active = activation fold above about 2
Target sequence (P05187 whole entry, looked up): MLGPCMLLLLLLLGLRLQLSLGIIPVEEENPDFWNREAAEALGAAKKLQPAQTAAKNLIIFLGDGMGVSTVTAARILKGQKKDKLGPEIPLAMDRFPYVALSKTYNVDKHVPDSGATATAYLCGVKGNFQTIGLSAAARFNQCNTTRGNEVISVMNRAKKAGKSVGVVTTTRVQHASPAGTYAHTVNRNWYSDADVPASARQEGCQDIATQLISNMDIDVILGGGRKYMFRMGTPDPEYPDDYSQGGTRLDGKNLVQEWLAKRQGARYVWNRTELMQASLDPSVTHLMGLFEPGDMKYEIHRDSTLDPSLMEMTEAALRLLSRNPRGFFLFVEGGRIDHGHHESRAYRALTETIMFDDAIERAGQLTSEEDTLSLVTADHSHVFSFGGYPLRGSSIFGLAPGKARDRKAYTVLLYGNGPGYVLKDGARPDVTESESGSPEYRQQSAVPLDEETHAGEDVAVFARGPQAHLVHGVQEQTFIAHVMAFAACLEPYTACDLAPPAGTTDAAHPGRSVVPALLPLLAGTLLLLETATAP
CYP2C9 inhib = blockers of cytochrome P450 2C9 activity – biochemical, luminescence, ADME assay, primary screen; 96,000 compounds, 20% hits; P11712; CYP2C9 Supersomes, luciferin-H conversion; AID 777, 2007; inhibition, % at 5 µM;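 active = blocking of liver enzyme CYP2C9 beyond about 50% at 5 µM, limit read from the data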
CYP2C19 inhib = blockers of cytochrome P450 2C19 activity – biochemical, luminescence, ADME assay, primary screen; P33261; CYP2C19 Supersomes, luciferin-H EGE luminescence, 30 min; inhibition, % at 5 µM; 96,000 compounds, 21% hits;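 active = CYP2C19 inhibition above a set limit at 5 µM in the primary screen, cut at about 50% in these data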;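 note: plate controls were negative control wells for no effect and 2.5 mM tranylcypromine positive control for full effect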
CYP2C9 activ = human CYP2C9 activators, primary screen, biochemical, luminescence; Cytochrome P450 2C9 (Homo sapiens), P11712; recombinant CYP2C9, luciferin-H conversion; hits give high values; factor 1 = untreated enzyme, 0 = blocked; activation factor at 5 µM; 96,000 compounds, 1.4% hits;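 active = activation factor of 2 or more for CYP2C9 at a 5 µM dose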;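 note: 0 = sulfaphenazole-blocked wells and 1 = vehicle-only wells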
CYP2C19 act = human CYP2C19 activators, primary screen, biochemical, luminescence; recombinant CYP2C19, luciferin-H EGE luminescence; hits give high values; 0 = fully inhibited enzyme, 1 = untreated enzyme; Cytochrome P450 2C19 (Homo sapiens), P33261; activation factor at 5 µM; AID 1025, 2008; 96,000 tested, under 10 active;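 active = activation factor of at least 2 at 5 µM in the primary screen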;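 note: 0 = wells with 2.5 mM tranylcypromine and 1 = vehicle-only wells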
An asterisk follows results filed as active. Hits are enriched below; roughly 31% of the tested compounds scored in any of these assays.

Results for S=c1[nH]nc(COc2ccc3c(c2)OCO3)n1-c1ccccc1 ?
PLAP act: 0.9; CYP2C9 inhib: -3.2; CYP2C19 inhib: 45.1; CYP2C9 activ: 1; CYP2C19 act: 0.5

How did COc1ccc(N(Cc2ccccc2)C(=O)CSc2nnc(Cn3nnc4ccccc43)o2)cc1 do in these assays?
PLAP act: 1.7; CYP2C9 inhib: 74.0*; CYP2C19 inhib: 42.0; CYP2C9 activ: 0.3; CYP2C19 act: 0.6

What do the screens show for `COc1ccc(N2C(=O)CS/C2=C\[N+](=O)[O-])cc1`?
PLAP act: 0.9; CYP2C9 inhib: 5.7; CYP2C19 inhib: 13.1; CYP2C9 activ: 0.9; CYP2C19 act: 0.9

Results for COc1ccc(S(=O)(=O)N2CCCC(C(=O)NCc3ccccn3)C2)cc1Cl (configuration not stated) ?
PLAP act: 1.2; CYP2C9 inhib: -59.0; CYP2C19 inhib: 36.3; CYP2C9 activ: 1.6; CYP2C19 act: 0.6

Results for CCN(CC)c1nc(OC)nc(-n2nnc(C(C)=O)c2C)n1 ?
PLAP act: 1.1; CYP2C9 inhib: -10.0; CYP2C19 inhib: -5.7; CYP2C9 activ: 1.1; CYP2C19 act: 1.1

What do the screens show for `CC(C)CCn1c(SCC(N)=O)nc2c1c(=O)n(C)c(=O)n2C`?
PLAP act: 1.2; CYP2C9 inhib: -1.9; CYP2C19 inhib: -14.5; CYP2C9 activ: 1; CYP2C19 act: 1.1

What do the screens show for `O=C(Cn1c(=O)sc2ccccc21)NCc1ccco1`?
PLAP act: 1; CYP2C9 inhib: -340.4; CYP2C19 inhib: 72.5*; CYP2C9 activ: 4.4*; CYP2C19 act: 0.3

Results for CCCN(CCC)CCSc1nc(O)c(C(C)C)c(=O)[nH]1 ?
PLAP act: 1; CYP2C9 inhib: -0.2; CYP2C19 inhib: -6.2; CYP2C9 activ: 1; CYP2C19 act: 1.1

Results for CCc1c(C)sc(NC(=O)c2cccs2)c1C(=O)OC(C)C ?
PLAP act: 1.2; CYP2C9 inhib: 64.3*; CYP2C19 inhib: 50.7*; CYP2C9 activ: 0.4; CYP2C19 act: 0.5

How did Cn1c(=O)c2c(nc(SCC(=O)N3CCc4ccccc4C3)n2C)n(C)c1=O do in these assays?
PLAP act: 1.1; CYP2C9 inhib: 13.7; CYP2C19 inhib: 8.9; CYP2C9 activ: 0.9; CYP2C19 act: 0.9

What do the screens show for `Cc1ccc(NC(=O)C2(S(=O)(=O)c3ccc(C)cc3)CC2)cc1`?
PLAP act: 0.9; CYP2C9 inhib: 49.0; CYP2C19 inhib: 36.5; CYP2C9 activ: 0.5; CYP2C19 act: 0.6

What do the screens show for `CC(=O)Nc1cccc(NC(=O)CSc2nnnn2C)c1`?
PLAP act: 0.8; CYP2C9 inhib: 21.3; CYP2C19 inhib: -5.5; CYP2C9 activ: 0.8; CYP2C19 act: 1.1

Results for O=C(CNC(=O)C1CCCCC1)Nc1cc(Cl)cc(Cl)c1 ?
PLAP act: 1; CYP2C9 inhib: 25.0; CYP2C19 inhib: 60.8*; CYP2C9 activ: 0.8; CYP2C19 act: 0.4

Results for CCC1CC(CSc2ncn[nH]2)OC1=O (configuration not stated) ?
PLAP act: 1; CYP2C9 inhib: 12.6; CYP2C19 inhib: 5.5; CYP2C9 activ: 0.9; CYP2C19 act: 0.9

What do the screens show for `CCC(=O)N1CCCc2cc(S(=O)(=O)N3CCN(c4ncccn4)CC3)ccc21`?
PLAP act: 1.2; CYP2C9 inhib: 95.6*; CYP2C19 inhib: 98.2*; CYP2C9 activ: 0; CYP2C19 act: 0

What do the screens show for `COc1ccc2c(c1)S/C(=C\C(=O)c1ccncc1)N2C`?
PLAP act: 1.2; CYP2C9 inhib: 61.5*; CYP2C19 inhib: 73.3*; CYP2C9 activ: 0.4; CYP2C19 act: 0.3

Results for Cc1ccc(C(=O)CSc2nnc(-c3ccc4[nH]c(C)c(C)c4c3)o2)cc1C ?
PLAP act: 1.5; CYP2C9 inhib: 71.2*; CYP2C19 inhib: 47.7; CYP2C9 activ: 0.3; CYP2C19 act: 0.5

What do the screens show for `Cc1cc(Oc2nnnn2-c2ccccc2)ccc1Cl`?
PLAP act: 0.7; CYP2C9 inhib: 61.2*; CYP2C19 inhib: 58.2*; CYP2C9 activ: 0.4; CYP2C19 act: 0.4

How did Cc1onc(-c2ccccc2)c1C(=O)NC(C)C do in these assays?
PLAP act: 1; CYP2C9 inhib: 8.4; CYP2C19 inhib: 1.5; CYP2C9 activ: 0.9; CYP2C19 act: 1

What do the screens show for `CC#CCCC(=O)N1C=Cc2ccccc2C1C#N` (configuration not stated)?
PLAP act: 1; CYP2C9 inhib: 8.0; CYP2C19 inhib: 66.3*; CYP2C9 activ: 0.9; CYP2C19 act: 0.3

Results for Cc1cc(OC(=O)c2ccc(Cl)cc2Cl)nc(C)n1 ?
PLAP act: 1.1; CYP2C9 inhib: -9.7; CYP2C19 inhib: -6.1; CYP2C9 activ: 1.1; CYP2C19 act: 1.1

What do the screens show for `O=C(Nc1nnc(C2CCCO2)s1)c1ccc(Br)cc1` (configuration not stated)?
PLAP act: 1; CYP2C9 inhib: 5.9; CYP2C19 inhib: -7.8; CYP2C9 activ: 0.9; CYP2C19 act: 1.1

How did CN(CCNC(=O)c1cccc(N2CCCC2=O)c1)Cc1ccccc1 do in these assays?
PLAP act: 1.4; CYP2C9 inhib: 20.5; CYP2C19 inhib: 17.9; CYP2C9 activ: 0.8; CYP2C19 act: 0.8

What do the screens show for `O=C(c1n[nH]c(=O)c2ccccc12)N1CCN(c2ccc(F)cc2)CC1`?
PLAP act: 0.9; CYP2C9 inhib: 1.3; CYP2C19 inhib: 7.4; CYP2C9 activ: 1; CYP2C19 act: 0.9

Results for COc1ccc(OC)c(N(CC(=O)NCc2ccncc2)S(C)(=O)=O)c1 ?
PLAP act: 1.1; CYP2C9 inhib: 52.1*; CYP2C19 inhib: 78.3*; CYP2C9 activ: 0.5; CYP2C19 act: 0.2

Results for N#CC1=C(N)N=C(SCc2cccc3ccccc23)C(C(N)=O)C12CCCCC2 (configuration not stated) ?
PLAP act: 1.3; CYP2C9 inhib: 74.3*; CYP2C19 inhib: 72.0*; CYP2C9 activ: 0.3; CYP2C19 act: 0.3

Results for CCOC(=O)C(=Cc1ccc(-c2ccsc2C(=O)OC)o1)C(=O)OCC ?
PLAP act: 0.9; CYP2C9 inhib: 50.0*; CYP2C19 inhib: 34.3; CYP2C9 activ: 0.5; CYP2C19 act: 0.7

How did CCN(CC)C(NC(=O)c1ccccc1)C(=O)c1ccccc1 (configuration not stated) do in these assays?
PLAP act: 1.2; CYP2C9 inhib: 61.9*; CYP2C19 inhib: 59.6*; CYP2C9 activ: 0.4; CYP2C19 act: 0.4

Results for Cc1ccc2[nH]c3c(=O)n(CCc4cnc[nH]4)cnc3c2c1 ?
PLAP act: 1.4; CYP2C9 inhib: 96.8*; CYP2C19 inhib: 98.6*; CYP2C9 activ: 0; CYP2C19 act: 0
